For assay [1], the target named is Albumin (Bos taurus) (UniProt P02769). Nature of the assay: bovine serum albumin binders on microarray, profiling panel, artefact control for SMM control protein annotation, biochemical, small-molecule microarray, Alexa647 label, 635/667 nm fluorescence (AID 1118).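 Further: score merges 667 nm emission intensity and signal-to-noise per printed compound spot.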 The conditions noted are these: BSA-A647 binding, fluorescence 635 nm, higher = more signal.
The nature of assay [2]: small-molecule microarray binders of probe aXIP, primary screen, biochemical, NeuroSMM set, 635/667 nm fluorescence (AID 1119).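 Further: probe is the protein aXip251-270 applied at 1 µg/mL to compound-printed slides; binding of probe to printed compounds measured as 667 nm fluorescence plus signal to noise.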 The conditions noted are these: higher = more signal, called active from +8 up or from −8 down.
Assay [3] is described as follows: small-molecule binders of probe aNOTCH3, primary screen, biochemical, small-molecule microarray, 635/667 nm fluorescence (AID 1120).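 Further: probe is a biotin-tagged antibody raised against NOTCH3 rather than NOTCH3 protein; score merges spot fluorescence near 667 nm with spot signal to noise.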 Particulars: higher = more signal.
A short description of assay [4]: small-molecule binders of probe aNOTCH2, primary screen, biochemical, small-molecule microarray, 635/667 nm fluorescence (AID 1121).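 Further: score merges feature fluorescence read at 667 nm with its signal to noise.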 The conditions noted are these: higher = more signal.
The target of assay [5] is Carbonic anhydrase 2 (Homo sapiens) (UniProt P00918). Nature of the assay: CAII small-molecule binders, profiling panel, biochemical, small-molecule microarray, Alexa647-labelled CAII (AID 1122). Particulars: CAII-A647 binding fluorescence, higher = more signal.
Assay [6] in a line: COS7 lysate on small-molecule microarray, probe aHis, 635 nm (AID 1123).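 Further: z-score combines 667nm fluorescence intensity with signal-to-noise per printed compound spot.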 The conditions noted are these: COS7 cell lysate, fluorescence, higher = more signal.
A short description of assay [7]: compound binding in COS7 lysate, probe aLAP1, primary screen, cell lysate, small-molecule microarray (AID 1124).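 Further: lysate comes from COS7 cells expressing LAP1 and is applied at 0.3 µg/mL; score merges spot fluorescence near 667 nm with signal-to-noise over triplicate slides.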 The conditions noted are these: probe aLAP1, fluorescence, higher = more signal.
Assay [8] has as its system Sam68 (KHDRBS1). Description: Sam68 small-molecule binders, primary screen, biochemical, small-molecule microarray, 635 nm fluorescence (AID 1125).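 Further: score merges 667 nm channel intensity with signal to noise over triplicate slides.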 Particulars: small-molecule microarray binding, higher = more signal.
In assay [9] the test system is Chordin-like protein 2 (CHRDL2). Nature of the assay: CHRDL2 small-molecule binders, primary screen, biochemical, small-molecule microarray, 635 nm fluorescence (AID 1126).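 Further: printed compound slides probed with Chrdl2 protein at 4 µg/mL for 1 h at 4 C; score merges 667 nm emission intensity with signal to noise over three replicate slides.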 The conditions noted are these: small-molecule microarray binding, fluorescence 635 nm; higher = more signal.
In assay [10] the target is Concanavalin-A (Canavalia ensiformis) (UniProt P02866). Description: ConA small-molecule binders, primary screen, artefact control for SMM control protein annotation, biochemical, small-molecule microarray, Alexa647 label, 635 nm (AID 1127).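 Further: z combines 667 nm emission intensity with signal-to-noise across three replicate slides.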 Particulars: ConA-A647 binding fluorescence, higher = more signal.
Concanavalin-A (Canavalia ensiformis), sequence (P02866 whole entry, looked up): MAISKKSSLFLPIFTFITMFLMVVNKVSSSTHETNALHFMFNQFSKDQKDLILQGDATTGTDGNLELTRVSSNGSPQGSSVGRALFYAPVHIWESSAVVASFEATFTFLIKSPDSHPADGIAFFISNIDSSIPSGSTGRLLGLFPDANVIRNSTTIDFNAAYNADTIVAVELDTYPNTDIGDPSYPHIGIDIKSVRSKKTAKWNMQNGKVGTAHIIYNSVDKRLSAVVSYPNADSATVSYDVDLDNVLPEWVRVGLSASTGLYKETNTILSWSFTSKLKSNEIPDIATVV

Molecules are shown by their SMILES. Active and inactive are the calls of the source.

Albumin (Bos taurus), sequence (P02769 whole entry, looked up): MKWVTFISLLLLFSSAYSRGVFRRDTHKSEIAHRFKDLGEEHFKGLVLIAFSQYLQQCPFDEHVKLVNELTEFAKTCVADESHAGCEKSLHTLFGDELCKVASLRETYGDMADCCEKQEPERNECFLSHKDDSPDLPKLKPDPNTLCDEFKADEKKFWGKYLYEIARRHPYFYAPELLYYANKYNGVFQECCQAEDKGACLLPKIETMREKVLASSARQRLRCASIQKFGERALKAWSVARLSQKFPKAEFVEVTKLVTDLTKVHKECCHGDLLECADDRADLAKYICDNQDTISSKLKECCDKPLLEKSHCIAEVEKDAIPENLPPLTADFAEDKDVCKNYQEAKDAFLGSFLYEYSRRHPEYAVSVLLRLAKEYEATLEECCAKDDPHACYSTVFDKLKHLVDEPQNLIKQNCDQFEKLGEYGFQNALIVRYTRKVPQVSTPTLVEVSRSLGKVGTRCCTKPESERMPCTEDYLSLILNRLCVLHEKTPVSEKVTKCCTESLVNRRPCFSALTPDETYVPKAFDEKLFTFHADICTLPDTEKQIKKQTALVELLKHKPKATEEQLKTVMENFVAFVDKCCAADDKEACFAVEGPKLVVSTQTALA

For the compound `O=C1OCCC=C[C@H]2OC34C=CCN(c5ccc(Cl)cc5)C(=O)[C@H]3N(CCCCCO)C(=O)[C@@H]4C12` (stereo not given in full), the composite z-score is 0.772 in assay [1]; -0.0663 in assay [3]; -0.0714 in [4]; 0.873 in assay [5]; 0.848 in assay [6]; 0.281 in assay [7]. Also, the values for the composite z-score in assay [8], in assay [9] and in assay [10] were 0.25, -0.27 and -1.21, respectively. Besides, the composite Z-score in assay [2] is 0.728 (inactive).

For `COCCCNC(=O)[C@]1(CCC(=O)OC(C)(C)C)N=C(c2ccc(OCCCO)cc2)O[C@@H]1c1ccccc1`, the composite z-score was 0.968 in assay [1]; 0.246 in assay [3]; 0.221 in assay [4]; 0.871 in assay [5]; 3.17 in [6]; 0.62 in assay [7]. Besides, the composite z-score in [8] was 0.881; in [9] it was -0.0833; in assay [10] it was -0.354. In assay [2], the composite Z-score is 0.977 (inactive).

As for `COc1cc(CO)cc(I)c1O[C@H]1C=C(C(=O)NCCO)C[C@@H](N(Cc2ccc(F)cc2)C(=O)C2CCCO2)[C@@H]1O` (stereo not given in full), the composite z-score in [1] is -0.53; in [3] it was -0.154; in assay [4], -0.0781; in assay [5], -0.124; in [6] it was -0.248; in assay [7], -0.144. Further, the composite z-score was 0.0803 in assay [8], 0.325 in assay [9] and -0.422 in [10]. Besides, the composite Z-score in assay [2] is -0.77 (inactive).

For `O=C(O)[C@]1(Cc2ccccc2)N=C(c2ccc(OCCCO)cc2)O[C@@H]1c1ccccc1`, the composite z-score was 0.424 in [1]; -0.122 in assay [3]; -0.14 in assay [4]; 0.837 in [5]; 0.689 in [6]; -0.278 in [7]. For the same compound, the composite z-score in assay [8] is -1.24; in assay [9], -1.65; in [10], 0.0277. In assay [2], the composite Z-score was -0.191 (inactive).

For the compound `CCCCN1CC=CC23O[C@@H]4/C=C\CCC(C)OC(=O)C4[C@H]2C(=O)N(CCCCCCO)[C@@H]3C1=O` (stereo not given in full), the composite z-score in assay [1] was 0.5; in [3] it was -0.307; in assay [4], -0.228; in assay [5], 0.86; in assay [6], 0.177; in assay [7] it was 0.54. Besides, the composite z-score in assay [8] was -0.168; in assay [9] it was -0.361; in assay [10], -0.34. For the same compound, in [2], the composite Z-score is -0.59 (inactive).

On to `COC(=O)[C@@]1(Cc2ccc(OC)cc2)[C@H]2c3cc(C(=O)N(C)C)n(Cc4nc5ccccc5[nH]4)c3C[C@H]2CN1C(=O)c1ccccc1`, for which the composite z-score was 0.997 in assay [1]; 0.515 in [3]; -0.112 in [4]; 0.781 in assay [5]; 2.27 in assay [6]; -0.0637 in assay [7]. Also, the figures for the composite z-score in [8], in [9] and in assay [10] were 1.32, -0.54 and 1.19, respectively. The composite Z-score in assay [2] is -0.119 (inactive).

For `NC(=O)N1C(=O)C2C(C1=O)C1C=C(CCCO)C2C(c2cccs2)N1Cc1cc2c(cc1Br)OCO2` (stereo not given), the composite z-score in assay [1] is 0.429; in assay [3], -0.0328; in [4], -0.12; in assay [5], 0.757; in assay [6], 1.04; in assay [7] it was -0.0752. Besides, the composite z-score is 0.234 in assay [8], -0.663 in [9] and 0.827 in assay [10]. The composite Z-score in assay [2] was -0.483 (inactive).

As for `CC(=O)NCCCC[C@@H]1NC(=O)[C@@H]2C[C@H](C(=O)O)[C@H](c3ccc(O)cc3)N2C1=O`, the composite z-score in assay [1] is -0.757; in [3], -0.594; in assay [4], -0.1; in assay [5], 0.658; in [6], -0.0142; in assay [7], -0.0574. The composite z-score in [8] is -1.04; in assay [9], -0.755; in assay [10], 0.092. In addition, the composite Z-score in [2] is 1.77 (inactive).

`CC(C)CCC[C@@H](C)[C@H]1CC[C@@]2(C)C3=C(CC[C@]12C)[C@@]1(C)CC[C@H](OC(=O)c2ccc(Br)cc2)C(C)(C)C1CC3` (stereo not given in full): the composite z-score is -0.0217 in assay [1]; 0.173 in [3]; -0.117 in [4]; 0.108 in assay [5]; -0.28 in assay [6]; 0.432 in assay [7]. The figures for the composite z-score in assay [8], in [9] and in assay [10] were 0.28, 0.498 and 0.291, respectively. For the same compound, the composite Z-score in assay [2] was -0.174 (inactive).

Take `CC(C)C(=C=CC[C@H](O)c1ccc(OCCO)cc1)C[C@H](O)c1cc(Cl)cc(Cl)c1O`: the composite z-score in assay [1] is 0.584; in [3], 0.232; in assay [4], -0.0533; in assay [5], 0.542; in [6] it was 0.644; in assay [7], 0.147. Besides, the results for the composite z-score in assay [8], in assay [9] and in [10] were 1.26, 0.243 and 1.07, respectively. In assay [2], the composite Z-score was 0.32 (inactive).

Turning to `COc1cc(OC)c(C(O)C2C=CC3C(=O)N(c4ccccc4)C(=O)C3N2Nc2ccc(C#N)cc2)cc1Br` (stereo not given), the composite z-score in [1] was 1.01; in assay [3], 0.334; in [4], 0.401; in [5], 0.849; in assay [6], 2.49; in assay [7], 1.41. The composite z-score in assay [8] was 1.15; in assay [9], 0.355; in assay [10] it was 1.04. Also, the composite Z-score in assay [2] is 1.5 (inactive).

`CN(C)CCCN1C(=O)[C@@]2(c3ccc([N+](=O)[O-])cc3)CC(=O)N(CC34CC5CC(CC(C5)C3)C4)[C@@H]2c2ccc(CO)cc21`: the composite z-score was -0.348 in assay [1]; -0.208 in assay [3]; -0.0391 in assay [4]; 0.76 in [5]; 1.08 in [6]; 0.538 in assay [7]. Further, the composite z-score in assay [8] was 0.503; in [9] it was -0.304; in [10] it was 0.412. The composite Z-score in assay [2] is -0.184 (inactive).

As to `NC(=O)N1C(=O)C2C(C1=O)C1C=C(c3ccc(CO)cc3)C2C(C2CC2)N1Cc1sc2ccccc2c1Cl` (stereo not given), the composite z-score was 0.849 in assay [1]; 0.0225 in assay [3]; -0.101 in assay [4]; 0.468 in assay [5]; 1.67 in assay [6]; 0.733 in [7]. Besides, the composite z-score stood at 1.31 in assay [8], 0.441 in assay [9] and 1.18 in assay [10]. In addition, in assay [2], the composite Z-score was 0.742 (inactive).

For the compound `C[C@@H](OCc1ccccc1)C1NC(=O)[C@@]23C(=O)N[C@@H](Cc4ccccc4)C2[C@H](C)[C@@]2(C)O[C@H]2C3/C=C/C/C=C\CNC(=O)CNC1=O` (stereo not given in full), the composite z-score in [1] is 0.651; in assay [3], -0.0647; in [4] it was -0.133; in [5], 0.721; in assay [6] it was -0.282; in assay [7], 0.234. Moreover, the composite z-score in assay [8] was -1.28; in assay [9] it was 0.0667; in assay [10] it was -2.32. Besides, the composite Z-score in assay [2] is 0.536 (inactive).

On to `C[C@H]1C2=C3C(CC[C@H]4C(OCc5ccc(F)cc5C(F)(F)F)OC[C@](C)([C@@H]34)N(C(=O)OC(C)(C)C)C2)C(CO)C1CO` (stereo not given in full), for which the composite z-score is 0.953 in assay [1]; 0.266 in assay [3]; 0.0831 in assay [4]; 0.352 in [5]; 3.19 in assay [6]; 0.505 in assay [7]. In addition, the results for the composite z-score in assay [8], in assay [9] and in assay [10] were 1.31, -1.44 and 0.862, respectively. Further, the composite Z-score in assay [2] is 1.08 (inactive).

In the case of `C=CCOC(=O)[C@@H]1[C@H]2C(=O)O[C@H](c3ccccc3)[C@H](c3ccccc3)N2[C@H](c2ccc(OCCOC(=O)[C@H]3C[C@H]4C(=O)N[C@@H](CCCCN(C)C)C(=O)N4[C@H]3c3cccc(OCCO)c3)cc2)[C@@]12C(=O)Nc1ccc(I)cc12`, the composite z-score is -0.624 in [1]; 0.194 in assay [3]; -0.14 in assay [4]; 0.507 in assay [5]; 1.64 in [6]; 0.168 in assay [7]. In addition, the composite z-score in assay [8] was 1.25; in assay [9] it was 0.798; in assay [10], 1.15. For the same compound, in [2], the composite Z-score was 0.204 (inactive).

For the compound `O=C1NC(=O)C2C1C=CC(C(O)c1cc(C(F)(F)F)cc(C(F)(F)F)c1)N2Nc1ccc(Cl)cc1Cl` (stereo not given), the composite z-score in assay [1] is 0.839; in assay [3] it was 0.0833; in assay [4], -0.0703; in [5], 0.583; in assay [6], 2.45; in assay [7], 0.554. Besides, the composite z-score in [8] is -0.163; in [9], -0.464; in assay [10], -0.415. Further, the composite Z-score in assay [2] is 0.809 (inactive).

The record behind these values is PubChem BioAssay.
